29 molecules from the supplement of paper PMC12632987 can be followed below.

In all, about 4,500 sequences were measured (“median log2 fold change of GCK-ALFA target abundance (FLAG IP / Myc IP barcode read proportion)”: median about 0.078, lowest 2% from about -0.6 on). This excerpt belongs to a sample that is enriched for the lowest values.

B1: GBRAP_160_4272 (protein)
chain: SPEREELIEDIEEDREEILELVDKISPEEVRNFAVTSLGSHLLEAIDLGLVTDEQEDELMEIVDELEKELKEAENASKEEIKKIITEHYDKAIEILKKAK
B2: GBRAP_166_4873 (protein)
chain: HMEELLKKAEKEIEKLLKEASEADEEEQVELYIEIGEIIEELKEAGASLEDILELIERTLKEAKKLGLDVKKLAGIIINVTDFNEEEIDKIDEIVEKVLK
B3: GBRAP_14_3780 (protein)
chain: MEKIEEIIREKAEEIIELLTEIAPEKAEEITEIVEEVVERTIARIKETGNAEEAAEEGRDELLARIAELTADLPAETRARMLAVVAVEFGQAILEIEELL
B4: GBRAP_125_2986 (protein)
chain: EEEELLEDLREIFKALGLSEEDAEEAVKLAREFSLKQTLYALMAALGAEEVADAVAKLTEEQAKEVVKEASEYIKKNPNITPEEVVELLLELAKKQLAKA
B5: GBRAP_78_6666 (protein)
chain: ELEKIIDETLELLTEVIRASKSLPPEVQEAVLDEAVEAATELEEIEEEGPNLEELEEAIKHLEKLLELLEKNKSPELEPLIEKLKKQIEKLKKAKEELEK
B6: GBRAP_95_7066 (protein)
chain: EEDREIAEDLIDTAEDLVEIGLYEQAARAAKAAVEVLKEIGETGELALRAAEVLVKVAEATGDEEAAEAAKEVLERIREAGGDEERIKELEKRLEEAKKK
B7: GBRAP_184_5265 (protein)
chain: KVLERTIKAENVEELIAKMEEVRKEALATGADVIILLEVEKLTKEMIDALFAQLKALRDAGYKGKITVGIDADLTEEMIDYVIKKADEAGVNVVLAISEE
B8: GBRAP_84_6999 (protein)
chain: STDEEIIELAKEIFDRVKGEAAVKILALVLLKVTGETATRILNYALERDPQVAYDALSLAYEVVSEDKEEELEEEARRLMAEESPEVRAKFERLLELMKA
B9: GBRAP_128_3320 (protein)
chain: MDEELLAEFKELAEAAKKADLPTLAKLTAEMVALIGQADAETREEMAEIFRKALEELDAEKLDVVADTLRAEMPKLDPEAARVVADLAVDALNLAEEKEE
B10: GBRAP_11_2689 (protein)
chain: KKEKLEEGAKLAEKGAELVERLLREGVDNEELLAELEKTLEELLKLAKKHASPASQKLTEDIKETWKRLLADPENAEEYARELLAGLRVLAGQYLLEIEE
B11: GBRAP_137_3670 (protein)
chain: MIRVEVELENGLAFARITVEGSPEELERAAEIAEDIAGEIPDLAVSVKLTEEGRLEIDVFGTPESVEAFLRRLAERLDRTVEVTTRDEETGEVRRRVIRP
B12: GBRAP_184_5066 (protein)
chain: SVAEETLEVRDLAEARAKLAALRAAVADHRGDLVVHLVLPEFDREIVALVLEGLAEIRAAGYARRVTVGLDADLTEEEADFAIELADAAGVNLTLALPEE
B13: GBRAP_95_7084 (protein)
chain: EEELEEAEALMATAVDLYDAGLEEQAARAIRDALDELEELGYKVADKELLERLLRHFVALALRHFDAEEVERALALAEASGAPAEIIAALRAALAALRAA
B14: GBRAP_79_6747 (protein)
chain: GVEEARRALVEALRVVLPDLTEEEAAEAVASDEALRAALLRAGISEEMAAELLEAIDAIPELAAERFRRTVERMEGLEPEDRRDVLEATIAAVIYEAEQR
B15: GBRAP_160_4279 (protein)
chain: SEKLLELAEELEEDREEILSLVDEISAEEVRTLAVTDLGSILLEAIDLELLSDEEEDELAKIIDDLDAELAAAADASPAERRAIITRHYDKAIELLRKAA
B16: GBRAP_52_6358 (protein)
chain: ALEEALALLREALAAVAAGDEEEARAILEELVATYSEETILAAFERLAEEVADKDVATAEALLETALLLADVMDEAGRDPAVADDIEAIAARTYMAVKAK
B17: GBRAP_48_5840 (protein)
chain: EEEKREKAIEEILKIIKETAELLEEAKEEGLSEAAFEAILIDAAEEIKEVLEKYLGLGEEFEKLPLEEQLAIVEELVKTYKEEGEEATRKKIKEFIEKLE
B18: GBRAP_186_5371 (protein)
chain: EEEAEKEIEEFIDEAAKKGYVISGVLEVKEFTEEAKKKIFDELEALAEFSAEFGYKGALIIKSTVSEEEFEELKKFVEEKRDELSKETGAEVEVKIVHVK
B19: GBRAP_78_6619 (protein)
chain: ETKEKIIELLDRARDRMREIARREPEVRDLANEAAVLVGTAILMVDTGEESKEEIIEELEEALKVAKELLERLEGRDEESVKLAKEAIEDLKKAIELVKK
B20: GBRAP_160_4698 (protein)
chain: TATAEKLKAFVKEEFEKAKEEIEGESREQRAVILAGTGGEILMELVEDPNATDELEDEVLAIFDDAVATLLANPNLTLEETKALIDEVEAKVLAAIDKHL
B21: GBRAP_166_4925 (protein)
chain: MIEEKVEEARKRLEEVIREGRADPSLTDGQITAAMAYEVAEMLKDIEDEEEKLAVVEEGLRLAKEEGLDPRRLATLTASLYGFSDEERERIDEITEKILA
B22: GBRAP_53_6398 (protein)
chain: AAAAIAAGLAELEALIAEVEADPTLDAADVAARAGALLKALAAAGAPEAELTALARRLAAAVAARGLGVEVSTALAATAAAAGREAVAAVFTEAAVEDLE
B23: GBRAP_128_3157 (protein)
chain: STEEVREETRRLLEEIRESDEEEAREIARELFALILTLSDEEAEAAVEVILELLPELSKEKLEILADVAREMRPEADPFKAELLAEVEVEALNEALELEE
B24: GBRAP_45_5811 (protein)
chain: SEELKETREKLEELLKKAKELAEKLKEEDPEKFTPLLELLEEAEKLLKEEPESLEAWERIEELLEEALKLALDSKKASAELLETLLEAANLALEAKELLE
B25: GBRAP_52_5842 (protein)
chain: MEEEARRLAEELVALAEAGREEELDALIEEIVETLSEEEVMLVLEELARLAAEADPETAEVIFDVADRLADAALAAGFDEMEMSLGLALVGAAVYKALQR
B26: GBRAP_184_5031 (protein)
chain: SVIERTIKADNLEELEAKLEKLKEEVKGSKADLIVTLDIKNPTEEMIKTALKRLGEMKKNGDVSSVTVGFARLLSEELIDVALKTADEEGVKVVLPISEE
B27: GBRAP_52_6157 (protein)
chain: MEARAEAYANALIAAVKAGDEAAIRALMEEIAATLSEEEIELMMAIVAEKVAGLTPEEQERAVEAALELEDILIAAGHDENIASYNTARVAGAAYDALQA
B28: GBRAP_52_6039 (protein)
chain: MEEEMRRKAEEIVELVKAGRRAEAEARIRELVATWSEEELELLGEELARLAREAEPEDLDAVMEAALMLADALEAAGYDPAFADDLLARVAAAAVENLQR
B29: GBRAP_14_3840 (protein)
chain: REEVRRLLLEAVERAVEEVRKFAPEEARERVEALREVLRRAVDEGLETGDLEEAERRLVEVAEAAVRELFADLPPEERGALVAVAVDELVEGFEELEERL

In this assay the target is GABARAP, O95166. In words: median log2 fold change of GCK-ALFA target abundance (FLAG IP / Myc IP barcode read proportion) (log2 ratio); each designed protein is fused to an ALFA-tag nanobody in HEK293 cells to bring the named protein to FLAG-tagged glucokinase (GCK); Myc marks an untargeted standard; higher = target protein stabilised (more abundant). To be noted: target protein: 3xFLAG-MCP-GCK-ALFA reporter; HEK293 landing pad (RPLP). In short, it runs like this: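 Binders fused to an ALFA nanobody were recombined as a library into HEK293 landing-pad cells, which were induced with 2 μg mL^−1 doxycycline and then transfected to express a FLAG-tagged target and a Myc-tagged standard. After 48 h, circular RNA barcodes recovered by anti-FLAG and anti-Myc immunoprecipitation of lysates were reverse transcribed, amplified and sequenced. Each binder's target abundance is the median log2 ratio of FLAG to Myc barcode read proportions, from barcodes present at ≥10^−7 in both replicates, binders carrying ≥3 barcodes per replicate, a 10^−6 pseudocount and pooled replicates.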
Sequence of GABARAP, O95166 (O95166 whole entry, the tested form may be a part): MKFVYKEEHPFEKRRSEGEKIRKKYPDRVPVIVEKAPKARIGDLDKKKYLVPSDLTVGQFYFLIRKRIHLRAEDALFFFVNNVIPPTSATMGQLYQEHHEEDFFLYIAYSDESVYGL
In the case of B1, the “median log2 fold change” value was determined as 0.239.
Next, B2: -0.298; B3: -0.0168.
Next, B4: -0.643; B5: 0.274; B6: 0.142.
As to B7, the “median log2 fold change” value was -0.0191.
Next, B8: -0.601; B9: 0.0824.
As for B10, the “median log2 fold change” value was 0.195.
Turning to B11, the “median log2 fold change” value is 0.0906.
With B12, the “median log2 fold change” value came out at 0.0273.
For B13, the “median log2 fold change” value is -0.692.
Next, B14: 0.209; B15: -0.493.
For B16 the value was -0.632; for B17, -0.364; for B18, 0.163.
Next, B19: 0.338; B20: -0.69; B21: 0.302.
Consider B22, for which the “median log2 fold change” value amounted to 0.254.
For B23 the value was 0.00897.
For B24 the value was 0.129; for B25, -0.837; for B26, 0.0419.
For B27 the value was -0.262; for B28, -0.911; for B29, 0.0661.
